{"source": "PubChem BioAssay (NCI)", "note": "Several values for one entry are separate records, joined by “and”; a condition that tells them apart may be missing. Equal values may be shown once. Compounds without any hit were thinned out: in the full panel of roughly 83,000, 20% have a hit.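 96-well plates, one dose, 48 hours. Percent growth reported; active if below 10.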 A number with no mark means an inactive call. Activity calls are given as the source filed them."}
{"tested_on": "MDA-MB-468 breast", "experiment": "NCI-60 one-dose screen, 48 h (100 = growth as untreated, 0 = no growth, -100 = all killed)", "details": "10 µM unless noted"}
{"smiles": "c1ccc(CNc2nc(Nc3ccccc3)nc3ccccc23)cc1", "growth": "13.2%"}
{"smiles": "CC(=O)C(C)Cc1cc2c(cc1C)C(C)(C)CCC2(C)C", "note": "(stereo not given)", "growth": "97.6%"}
{"smiles": "COc1ccc2c(c1)C(C)Cc1c(ncnc1-n1cnc3ccccc31)N2C", "note": "(stereo not given)", "growth": "27.3%"}
{"smiles": "COc1cc2c(c(OC)c1OC)CCC(c1cccc(C(=O)Nc3ccc(C#N)cc3)c1)O2", "note": "(stereo not given)", "growth": "46.4%"}
{"smiles": "CC(=O)N[C@H](C(=O)N[C@@H](CCCNC(=N)N)C(=O)N[C@@H](CCCCN)C(=O)N[C@@H](CCCNC(=N)N)C(=O)NC(C(=O)N[C@@H](CC(C)C)C(=O)N[C@@H](CCCNC(=N)N)C(=O)N[C@@]1(C)CCC/C=C\\CCC[C@@](C)(C(=O)N[C@@H](CCCNC(=N)N)C(=O)N[C@@H](CCC(=O)O)C(=O)N[C@@H](CC(C)C)C(=O)N[C@H](C(=O)N[C@@H](CCC(=O)O)C(N)=O)C(C)C)NC(=O)[C@H](CCC(N)=O)NC(=O)[C@H](CC(C)C)NC(=O)[C@H](CC(C)C)NC1=O)[C@@H](C)O)C(C)C", "note": "(stereo not given in full)", "growth": "31.9%"}
{"smiles": "COc1ccc(-c2cn[nH]c2-c2cc(OC)c(OC)c(OC)c2)cc1N", "growth": "-13.3% (active) and -29.2% (active)"}
{"smiles": "Cc1ccc(C(=O)Nc2ccc(CN3CCN(C)CC3)c(C(F)(F)F)c2)cc1C#Cc1cnc(N)c2ccccc12", "growth": "-61.7% (active)"}
{"smiles": "Clc1ccc2c(N3CCN(c4ccnc(NC5CCCCC5)n4)CC3)ccnc2c1", "growth": "29.4%"}
{"smiles": "COc1cccc(CCC2C(=O)CCCC2=O)c1", "growth": "115%"}
{"smiles": "Nc1cccc2c1C(=O)c1cccc(NC(=O)c3ccccc3)c1C2=O", "growth": "10.6%"}
